# Article PMC12136788
# In all, about 24,000 sequences were measured (“enrichment r”: median about 0.99, highest 2% from about 3.7 on). These entries were drawn from the full list.
# B1: chr18:56819859:56819860:+_ENSG00000166562_ENST00000588875|hu_mus|FALSE|FALSE (ssRNA)
# RNA: GGGAGUUCUACAGUCCGACGAUCAACCUUGAUUACUCUGUGAACUAUCGGAAUGUCUCUUCCUUCAACCUUAAAAACAACUAUUUCACCAGCUCUGAUGGGGUCCUCCCGGAAAUUCGUGAGGAACAGCAGAUCUCCUCUGUGCAACAGAGGAUUGAGCAUCA
# B2: 224577001_224577121_2655_3pUTR_ENSG00000162923_ENST00000295024|human|control|control (ssRNA)
# RNA: GGGAGUUCUACAGUCCGACGAUCCGGGCAAGGCUAGAAUCCAUGAACCAAGCUGCAAAGAUCUCAAGCUAAAUAAGGCGGAAAGAUUUGGAGAAACAAAAGAAGGAAAUUCUUUCCUAUCCAAUGUAUACUCUUCAGACUAAUCAACAGAGGAUUGAGCAUCA
# B3: chr2:62099399:62099400:-_ENSG00000115484_ENST00000544079|hu_hu|FALSE|FALSE (ssRNA)
# RNA: GGGAGUUCUACAGUCCGACGAUCGUAGGAUUCCAUACCACUCAGUGUUCGUGAAUAUUCAGUUAAUCGUAGGGCCAACUCUAUUUCUGGAGCACCACCUCCUGCAAUAAGAGCCCUCUUCUUCACUAAACAACGAAUAACACACAACAGAGGAUUGAGCAUCA
# B4: chr13:30086970:30086971:-_ENSG00000139514_ENST00000380752|hu_mus|FALSE|FALSE (ssRNA)
# RNA: GGGAGUUCUACAGUCCGACGAUCAGGCCCUGUGUAGGCUGGGGAAGUGUGCUACCACUAGGCUACACGCCUGUCCAGCCCCACUAACUCUUCCAUUCUCAAGAAUCUUCCAAAGCAGAGGAAAGACAGGGCCAUCAGUCUACCCAACAGAGGAUUGAGCAUCA
# B5: 101904251_101904371_108_5pUTR_ENSMUSG00000058655_ENSMUST00000169681|mouse|control|control (ssRNA)
# RNA: GGGAGUUCUACAGUCCGACGAUCGGAGAGAGAACGCAAAGGACCCGGAUGAGGCAGUCACGUGAUUAUAGCGGGCGCGACGGGCUUGGAGACGUGAAACCAGGAGGGGGCGGGGAGCCGAGGACGGAGGCAGAAGGCGGGGCGCAACAGAGGAUUGAGCAUCA
# B6: 125499526_125499646_756_3pUTR_ENSMUSG00000091337_ENSMUST00000164756|mouse|control|control (ssRNA)
# RNA: GGGAGUUCUACAGUCCGACGAUCCUGUGAGACCAAAGAGGAACGAUUUGGUCUUUUUCUCCUCGCGAUUCUCAGGUUUAACACUCCUCCUUCCUCGAUUCUCCUUUUCCACAAUGCAUGGUCAUUCACUGUCCCGUCUUCUAUCAACAGAGGAUUGAGCAUCA
# B7: 19967392_19969057_911_3pUTR_ENSMUSG00000002428_ENSMUST00000002502|mouse|control|control (ssRNA)
# RNA: GGGAGUUCUACAGUCCGACGAUCUCCCAGAAUGGUGGUAGUUCUUUACUGUUCUCUCGUGCGAUCAUCCAAGCUAGAGCUUGUUUUUGGUGUGGAAGCAACGGUGUUUCAAUAGCCUCAGCUGGUUCCAUUUCAACAGUUCUACAACAGAGGAUUGAGCAUCA
# B8: chrX:21990627:21990628:+_ENSG00000102172_ENST00000404933|hu_hu|FALSE|FALSE (ssRNA)
# RNA: GGGAGUUCUACAGUCCGACGAUCCACCCGCCCAGUACUGUCCUGACUCAAUUCUUUCAUUCUUUCCUCUACUUUGUUCAAAAUACUGUCGAUCUCUUCUUUGCCUUGCGCAUCACCAUCAUAACUCUGAAGGUCCAGCAACACCAACAGAGGAUUGAGCAUCA
# B9: chr14:102516957:102516958:+_ENSG00000197102_ENST00000360184|hu_mus|motif|central (ssRNA)
# RNA: GGGAGUUCUACAGUCCGACGAUCCCAUCAACCCUUCCACACCGUUAAGGAUGAAUGAAGGUUAAAUAUUGGGAGUUUCCGGUUCCAGAAAGAGGACUGGAGAAAAGUCUAGCUUUACUCAGUGCACAGAACGGCAACUCCACGCAACAGAGGAUUGAGCAUCA
# B10: chr18:67943652:67943653:+_ENSMUSG00000079614_ENSMUST00000025421|mus_hu|FALSE|FALSE (ssRNA)
# RNA: GGGAGUUCUACAGUCCGACGAUCAGUUGUCCUUUUAACCCAGUGGCUCUGUCCUCGCAGUUUAUCAUUUGAUUCUCCUACUAUUUCUUCCCAUACAGCAGCUGUUCGGUCAAAAGAACAGGAAGCCAAAACCUGCCCAAAUUCCAACAGAGGAUUGAGCAUCA
# B11: chrX:20185780:20185781:-_ENSG00000177189_ENST00000379565|hu_mus|motif|central (ssRNA)
# RNA: GGGAGUUCUACAGUCCGACGAUCUUUGGUUAUAGUAAACAGGACAGCGCUGGCCUCUCGCUCUGAGAAAAACUUCUGUCGGAGAAUCUUAUCCAGCAAUUCACCUCCUUUCAUAAGUUCUGUUACUACAUACACAUAUUUUCCCAACAGAGGAUUGAGCAUCA
# B12: chr11:77843920:77843921:+_ENSMUSG00000037791_ENSMUST00000049167|mus_hu|motif|central (ssRNA)
# RNA: GGGAGUUCUACAGUCCGACGAUCUUUUUUAUAUACAGAAUACAGGAAAGUUUCUGUAAAGUCUAAAACAUUACAAUUACGGUGUACAUUGGUACUGGUUGUGGGGGUGGGAGGAGAGGAGGGAACCAGGGGCAGGAGGAAGAGCAACAGAGGAUUGAGCAUCA
# B13: chr1:167252050:167252051:+_ENSMUSG00000040836_ENSMUST00000111450|mus_mus|motif|central (ssRNA)
# RNA: GGGAGUUCUACAGUCCGACGAUCGGAUACCAUUGAAGACAAGAGCCACAUGGUGGCUUCCCUUUCACAUCCACCAUCUCGGGUCCUCCUGAUGCCCCAGCCACAUCUCCAUCUGCUUCUAACGUGUGCUUUCGAAGCCUCGUUCAACAGAGGAUUGAGCAUCA
# B14: chr12:96259795:96259796:+_ENSG00000139343_ENST00000266735|hu_hu|FALSE|FALSE (ssRNA)
# RNA: GGGAGUUCUACAGUCCGACGAUCAAGGACAUUAUUACACCUUAUUAAAACUUCACCCAGAUGUCCAGACAAAGCUCCAUCUAUGUAUUCUUCUGUAUUUGCAAGCUGCAUGUUCAUGUAGCCAUCUACAGAUACCAGAUAGCCCAACAGAGGAUUGAGCAUCA
# Molecular target: T1, UNK ZnF1-3 (human, UniProt Q9C0B0 31-174)
# T1 sequence: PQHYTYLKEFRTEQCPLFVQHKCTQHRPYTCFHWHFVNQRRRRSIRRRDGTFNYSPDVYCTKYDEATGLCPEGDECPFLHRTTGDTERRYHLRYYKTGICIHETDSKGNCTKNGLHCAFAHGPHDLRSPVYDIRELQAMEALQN
# Test: nsRBNS (natural sequence RNA bind-n-seq); RBNS binding buffer (assumed for nsRBNS): 25 mM Tris pH 7.5, 150 mM KCl, 3 mM MgCl2, 0.01% Triton X-100, 500 ug/ml BSA, 20 U/ml SUPERase-In, 4 C; UNK is unkempt and MSI1 is Musashi-1; names of the RNAs are library labels; protein concentration not given here; high values mean tight binding
row,Binder,binding signal [enrichment R]
1,B1,0.758
2,B2,1.48
3,B3,1.13
4,B4,1.02
5,B5,3.03
6,B6,0.473
7,B7,0.75
8,B8,0.997
9,B9,1.11
10,B10,1.28
11,B11,0.794
12,B12,1.66
13,B13,0.721
14,B14,0.574
